Results on six molecules are retold here after PubChem BioAssay.

The target in assay [1] is Albumin (Bos taurus) (UniProt P02769). The experiment in a line: compounds binding labelled BSA control protein – biochemical, small-molecule microarray, Alexa647 label, 635/667 nm fluorescence, artefact control for SMM control protein annotation, profiling panel (AID 1118).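 Note: score merges 667 nm emission intensity and signal-to-noise per printed compound spot.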 The note with it: BSA-A647 binding, fluorescence 635 nm, higher = more signal.
Albumin (Bos taurus), sequence (P02769 whole entry, looked up): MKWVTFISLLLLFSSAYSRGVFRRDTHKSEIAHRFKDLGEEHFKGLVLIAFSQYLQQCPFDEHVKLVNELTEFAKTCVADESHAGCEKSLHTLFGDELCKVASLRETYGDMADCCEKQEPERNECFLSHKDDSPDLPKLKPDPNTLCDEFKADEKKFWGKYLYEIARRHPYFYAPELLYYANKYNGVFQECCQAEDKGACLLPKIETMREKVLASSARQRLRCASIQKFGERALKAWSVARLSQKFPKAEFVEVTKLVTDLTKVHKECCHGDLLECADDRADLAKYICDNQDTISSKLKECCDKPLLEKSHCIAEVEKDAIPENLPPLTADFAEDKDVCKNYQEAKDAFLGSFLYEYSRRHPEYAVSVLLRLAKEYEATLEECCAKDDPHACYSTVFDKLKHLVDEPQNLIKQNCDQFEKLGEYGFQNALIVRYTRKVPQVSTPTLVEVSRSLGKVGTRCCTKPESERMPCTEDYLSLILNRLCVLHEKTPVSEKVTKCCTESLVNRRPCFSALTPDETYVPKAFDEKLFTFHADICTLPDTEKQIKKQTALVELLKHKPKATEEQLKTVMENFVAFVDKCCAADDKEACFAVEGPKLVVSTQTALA
Assay [2] is described as follows: probe aXIP binding to arrayed compounds – biochemical, NeuroSMM set, 635/667 nm fluorescence, primary screen (AID 1119).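 Note: probe is the protein aXip251-270 applied at 1 µg/mL to compound-printed slides; binding of probe to printed compounds measured as 667 nm fluorescence plus signal to noise.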 The note with it: small-molecule microarray, higher = more signal, called active from +8 up or from −8 down.
Assay [3] in a line: probe aNOTCH3 binding on compound microarray – biochemical, small-molecule microarray, 635/667 nm fluorescence, primary screen (AID 1120).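 Note: probe is a biotin-tagged antibody raised against NOTCH3 rather than NOTCH3 protein; score merges spot fluorescence near 667 nm with spot signal to noise.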 The note with it: higher = more signal.
Assay [4] can be described thus: probe aNOTCH2 binding on compound microarray – biochemical, small-molecule microarray, 635/667 nm fluorescence, primary screen (AID 1121).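 Note: score merges feature fluorescence read at 667 nm with its signal to noise.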 The note with it: higher = more signal.
In assay [5] the target is Carbonic anhydrase 2 (Homo sapiens) (UniProt P00918). The experiment in a line: compounds binding carbonic anhydrase 2 – biochemical, small-molecule microarray, Alexa647-labelled CAII, profiling panel (AID 1122). Conditions: CAII-A647 binding fluorescence, higher = more signal.
A short description of assay [6]: COS7 lysate on small-molecule microarray, probe aHis, 635 nm (AID 1123).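 Note: z-score combines 667nm fluorescence intensity with signal-to-noise per printed compound spot.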 The note with it: COS7 cell lysate, fluorescence, higher = more signal.
The nature of assay [7]: probe aLAP1 signal on lysate-treated microarray – cell lysate, small-molecule microarray, COS7 lysate, primary screen (AID 1124).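 Note: lysate comes from COS7 cells expressing LAP1 and is applied at 0.3 µg/mL; score merges spot fluorescence near 667 nm with signal-to-noise over triplicate slides.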 The note with it: probe aLAP1, fluorescence, higher = more signal.
In assay [8] the test system is Sam68 (KHDRBS1). Kind of assay: compounds binding KHDRBS1 protein – biochemical, small-molecule microarray, 635 nm fluorescence, primary screen (AID 1125).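 Note: score merges 667 nm channel intensity with signal to noise over triplicate slides.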 Conditions: higher = more signal.
In assay [9] the test system is Chordin-like protein 2 (CHRDL2). The experiment in a line: compounds binding chordin-like 2 – biochemical, small-molecule microarray, 635 nm fluorescence, primary screen (AID 1126).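 Note: printed compound slides probed with Chrdl2 protein at 4 µg/mL for 1 h at 4 C; score merges 667 nm emission intensity with signal to noise over three replicate slides.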 Conditions: fluorescence 635 nm, higher = more signal.
Assay [10] addresses Concanavalin-A (Canavalia ensiformis) (UniProt P02866). The experiment in a line: compounds binding concanavalin A lectin – biochemical, small-molecule microarray, Alexa647 label, 635 nm, artefact control for SMM control protein annotation, primary screen (AID 1127).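 Note: z combines 667 nm emission intensity with signal-to-noise across three replicate slides.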 Conditions: ConA-A647 binding fluorescence, higher = more signal.
The nature of assay [11]: compounds binding Alexa647 anti-His antibody – biochemical, small-molecule microarray, 635 nm fluorescence, artefact control for SMM control protein annotation, primary screen (AID 1128).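 Note: score merges feature fluorescence with signal-to-noise for each printed compound spot.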 Conditions: higher = more signal.
Assay [12] has as its system Human papillomavirus type 1a E7 protein (residues 1-88). Kind of assay: HPV1a E7 small-molecule binders, primary screen, biochemical, small-molecule microarray, residues 1-88, 635 nm (AID 1129). Conditions: small-molecule microarray binding, fluorescence 635 nm; higher = more signal.
Assay [13] deals with Focal adhesion kinase 1 (Homo sapiens) (UniProt Q05397). Kind of assay: PTK2 protein binding on printed compound slides – biochemical, small-molecule microarray, 635/667 nm fluorescence, BSA, DTT, primary screen (AID 1130).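 Note: composite of spot emission at 667 nm and signal to noise over triplicate slides.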 The note with it: 635 nm fluorescence, higher = more signal.
Focal adhesion kinase 1 (Homo sapiens), sequence (Q05397 whole entry, looked up): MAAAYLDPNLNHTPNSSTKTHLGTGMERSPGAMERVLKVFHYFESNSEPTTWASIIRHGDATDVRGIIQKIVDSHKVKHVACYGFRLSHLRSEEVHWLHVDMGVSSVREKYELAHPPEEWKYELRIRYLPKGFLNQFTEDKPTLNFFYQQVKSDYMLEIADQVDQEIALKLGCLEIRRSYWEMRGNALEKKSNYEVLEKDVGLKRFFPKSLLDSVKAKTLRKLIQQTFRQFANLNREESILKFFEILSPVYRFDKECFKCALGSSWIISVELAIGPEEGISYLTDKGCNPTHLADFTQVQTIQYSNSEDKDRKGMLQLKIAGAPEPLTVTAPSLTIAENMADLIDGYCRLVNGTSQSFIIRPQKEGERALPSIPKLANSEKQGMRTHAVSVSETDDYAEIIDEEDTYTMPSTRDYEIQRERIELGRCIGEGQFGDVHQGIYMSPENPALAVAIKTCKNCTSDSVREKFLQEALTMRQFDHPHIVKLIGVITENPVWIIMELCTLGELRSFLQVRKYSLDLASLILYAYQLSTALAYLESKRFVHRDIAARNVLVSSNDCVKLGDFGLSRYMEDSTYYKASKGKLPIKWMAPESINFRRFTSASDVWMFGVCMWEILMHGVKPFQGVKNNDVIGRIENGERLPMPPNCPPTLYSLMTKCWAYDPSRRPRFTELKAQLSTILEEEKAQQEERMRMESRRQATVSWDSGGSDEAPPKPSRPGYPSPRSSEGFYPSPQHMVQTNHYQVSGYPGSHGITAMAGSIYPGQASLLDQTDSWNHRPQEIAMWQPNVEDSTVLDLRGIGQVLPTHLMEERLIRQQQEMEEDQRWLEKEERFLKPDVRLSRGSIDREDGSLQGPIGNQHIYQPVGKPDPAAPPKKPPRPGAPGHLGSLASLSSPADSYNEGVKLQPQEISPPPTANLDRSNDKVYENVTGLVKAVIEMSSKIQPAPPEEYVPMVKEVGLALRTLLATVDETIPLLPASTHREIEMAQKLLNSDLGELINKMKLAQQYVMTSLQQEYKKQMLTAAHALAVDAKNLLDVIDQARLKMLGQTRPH
For assay [14], the system named is Fibrinogen (Alexa647-labelled). The experiment in a line: Alexa647-fibrinogen binding to printed small molecules – biochemical, small-molecule microarray, 635/667 nm fluorescence, artefact control for SMM control-protein annotation, profiling panel (AID 1131).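 Note: z-score merges 667 nm fluorescence with per-spot signal-to-noise over triplicate slides.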 The note with it: fibrinogen-A647 binding fluorescence, higher = more signal.
Assay [15] deals with Follistatin (Homo sapiens) (UniProt P19883). Kind of assay: FST protein binding to printed compounds – biochemical, small-molecule microarray, 635/667 nm fluorescence, primary screen (AID 1132). Conditions: 635 nm fluorescence, higher = more signal.
Follistatin (Homo sapiens), sequence (P19883 whole entry, looked up): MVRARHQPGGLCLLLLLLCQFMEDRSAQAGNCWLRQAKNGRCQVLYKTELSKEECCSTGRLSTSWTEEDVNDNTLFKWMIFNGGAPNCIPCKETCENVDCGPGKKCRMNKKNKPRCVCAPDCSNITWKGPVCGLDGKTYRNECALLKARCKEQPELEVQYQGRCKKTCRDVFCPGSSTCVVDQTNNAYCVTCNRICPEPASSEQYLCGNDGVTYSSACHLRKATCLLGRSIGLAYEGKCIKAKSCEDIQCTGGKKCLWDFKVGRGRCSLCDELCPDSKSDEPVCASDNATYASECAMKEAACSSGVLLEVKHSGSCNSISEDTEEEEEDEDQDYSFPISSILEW
Assay [16] concerns the target Fibroblast growth factor 2 (Homo sapiens) (UniProt P09038). The experiment in a line: basic fibroblast growth factor binding to printed compounds – biochemical, small-molecule microarray, 635/667 nm fluorescence, primary screen (AID 1133). The note with it: FGF2, fluorescence 635/667, higher = more signal.
Assay [17] is described as follows: JC-1 mitochondrial potential readout, lung cancer cells – cell-based, A549, JC-1 fluorescence, basal, 24 h, 100 nL, profiling panel (AID 1138).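 Note: A549 lung adenocarcinoma cells under basal conditions with no added stimulus; test concentration not given here.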 Conditions: higher = more signal.
Assay [18] has as its system Lefty1. Kind of assay: Lefty1 protein binding to printed compounds – biochemical, small-molecule microarray, 635/667 nm fluorescence, primary screen (AID 1139). Conditions: fluorescence 635/667, higher = more signal.
The test system of assay [19] is wheat germ agglutinin (Triticum aestivum), Alexa647-labelled. Kind of assay: Alexa647-WGA lectin binding to printed small molecules – biochemical, small-molecule microarray, 635/667 nm fluorescence, artefact control for SMM control-protein annotation, profiling panel (AID 1140).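 Note: score merges 667 nm feature emission with signal to noise over triplicate slides.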 The note with it: WGA-A647 binding, 635 nm fluorescence, higher = more signal.
Assay [20] addresses Luciferin 4-monooxygenase (Photinus pyralis) (UniProt P08659). The experiment in a line: inhibition of purified Photinus pyralis luciferase – biochemical, luminescence, purified enzyme, 2006 set, primary screen (AID 1141).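 Note: cell-free assay with purified firefly luciferase at 100 ng per well in PBS; test concentration not given here.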 The note with it: purified firefly luciferase, SteadyGlo luminescence, 30 min; higher = more signal, called active from +8 up or from −8 down.

Structures are written as SMILES. Activity calls are given as the source filed them.

Fibroblast growth factor 2 (Homo sapiens), sequence (P09038 whole entry, looked up): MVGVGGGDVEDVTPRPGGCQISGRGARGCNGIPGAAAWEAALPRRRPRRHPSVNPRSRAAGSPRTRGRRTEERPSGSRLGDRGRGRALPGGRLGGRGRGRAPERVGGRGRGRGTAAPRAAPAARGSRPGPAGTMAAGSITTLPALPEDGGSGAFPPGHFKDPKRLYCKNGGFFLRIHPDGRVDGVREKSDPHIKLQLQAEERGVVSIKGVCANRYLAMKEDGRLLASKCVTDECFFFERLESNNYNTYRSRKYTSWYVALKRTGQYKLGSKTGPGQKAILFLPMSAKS
Luciferin 4-monooxygenase (Photinus pyralis), sequence (P08659 whole entry, looked up): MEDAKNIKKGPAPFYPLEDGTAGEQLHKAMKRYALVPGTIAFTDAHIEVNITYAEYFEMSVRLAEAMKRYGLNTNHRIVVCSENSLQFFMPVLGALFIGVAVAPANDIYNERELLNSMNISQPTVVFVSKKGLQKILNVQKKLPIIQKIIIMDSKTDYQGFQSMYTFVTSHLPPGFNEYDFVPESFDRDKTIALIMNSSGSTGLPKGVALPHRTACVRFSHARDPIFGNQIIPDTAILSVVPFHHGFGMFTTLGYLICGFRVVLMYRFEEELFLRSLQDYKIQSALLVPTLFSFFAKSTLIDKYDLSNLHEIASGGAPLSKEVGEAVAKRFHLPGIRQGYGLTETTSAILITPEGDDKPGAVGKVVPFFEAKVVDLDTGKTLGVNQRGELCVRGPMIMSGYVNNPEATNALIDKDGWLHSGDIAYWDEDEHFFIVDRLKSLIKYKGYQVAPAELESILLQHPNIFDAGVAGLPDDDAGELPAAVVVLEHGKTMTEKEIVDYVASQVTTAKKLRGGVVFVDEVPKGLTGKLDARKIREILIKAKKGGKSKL
Concanavalin-A (Canavalia ensiformis), sequence (P02866 whole entry, looked up): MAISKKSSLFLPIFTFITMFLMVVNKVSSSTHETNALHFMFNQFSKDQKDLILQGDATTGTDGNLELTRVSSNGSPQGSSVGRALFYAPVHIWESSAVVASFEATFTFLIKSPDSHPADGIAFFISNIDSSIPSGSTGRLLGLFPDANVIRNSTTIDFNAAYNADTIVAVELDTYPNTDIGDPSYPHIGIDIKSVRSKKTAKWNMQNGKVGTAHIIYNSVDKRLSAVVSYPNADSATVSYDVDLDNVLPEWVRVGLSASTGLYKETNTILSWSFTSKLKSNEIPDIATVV

Regarding `COC(=O)C1=CC(c2ccc(CO)cc2)=CC(c2cccs2)N(C)C=C1C(=O)OC` (stereo not given), the composite z-score in [1] is 0.208; in assay [3] it was -0.0023; in [4], -0.14; in assay [5], 0.589; in assay [6], 2; in assay [7], 0.387. The composite z-score in assay [8] was 0.494; in assay [9] it was -1.14; in assay [10], 0.494; in [11] it was 1.48; in assay [12] it was -0.351; in assay [13], 1.18. The composite z-score in [14] was -0.141; in [15], 0.23; in assay [16] it was -0.485; in assay [18], -0.116; in [19] it was 0.84. Also, the composite Z-score in [2] is 0.875 (inactive). Also, the figures for the z-score in assay [17] and in assay [20] were 1.08 and -0.822 (inactive), respectively.
On to `C=C(COC)C(=O)CC[C@H](OC(=O)c1ccccc1-c1ccccc1C(=O)O)c1ccccc1OCCO`, for which the composite z-score was -0.714 in assay [1]; -0.0881 in assay [3]; -0.126 in assay [4]; 0.59 in assay [5]; 0.125 in assay [6]; 0.283 in assay [7]. The composite z-score in assay [8] is 0.452; in [9], -0.0006; in [10], 0.7; in [11], -0.307; in assay [12], 0.536; in assay [13], -0.203. Moreover, the composite z-score in [14] is -0.591; in assay [15], 0.905; in assay [16], 0.855; in assay [18] it was 0.655; in assay [19], -0.179. Besides, the composite Z-score in assay [2] is 1.42 (inactive). In addition, the figures for the z-score in [17] and in assay [20] were 0.904 and -3.05 (inactive), respectively.
In the case of `COCCOC(=O)N1C(=O)[C@@]2(c3cc(C#CCNC(N)=O)ccc31)[C@H](C(=O)NC[C@H](O)c1ccccc1)[C@H]1C(=O)O[C@H](c3ccccc3)[C@H](c3ccccc3)N1[C@@H]2c1ccc(O)cc1`, the composite z-score in [1] was 0.348; in [3], -0.0044; in assay [4], -0.104; in [5], 0.0718; in assay [6] it was 1.14; in [7], 1.01. The composite z-score in assay [8] was 0.928; in assay [9], -0.474; in assay [10], 1.02; in [11], 0.95; in [12] it was 0.502; in assay [13], 0.492. Besides, the composite z-score in [14] came out at 0.651; in [15], 1.35; in assay [16] it was 0.674; in [18], 0.16; in [19], 0.436. In addition, the composite Z-score in assay [2] is 0.239 (inactive). The z-score in [17] was -0.175; in [20], -1.48 (inactive).
Regarding `CC(C)(C)OC(=O)CC[C@@]1(C(=O)NCc2ccccc2)N=C(c2ccc(OCCCO)cc2)O[C@@H]1c1ccccc1CN=[N+]=[N-]`, the composite z-score was 0.871 in [1]; 0.33 in assay [3]; -0.0736 in assay [4]; 0.596 in assay [5]; 2.02 in assay [6]; 0.379 in [7]. In addition, the composite z-score in assay [8] is 1.15; in [9], -0.521; in assay [10], 1.09; in assay [11] it was 2.59; in assay [12] it was 1.22; in assay [13] it was -0.128. Also, the composite z-score in [14] was found to be 0.933; in assay [15], 1.34; in assay [16], 0.915; in assay [18], 0.148; in [19], 1.27. In addition, the composite Z-score in assay [2] was 0.647 (inactive). Moreover, the z-score in assay [17] is 0.641; in assay [20], -1.24 (inactive).
Regarding `Cc1ccc(S[C@]2(C(=O)NCC(C)C)CC(=O)N(C(C)C)[C@@H]2c2ccc(CO)cc2)cc1`, the composite z-score in assay [1] was -0.283; in assay [3], -0.255; in assay [4], -0.163; in [5], 0.747; in assay [6], 0.301; in assay [7] it was -0.311. In addition, the composite z-score in [8] was -0.749; in [9], -0.589; in assay [10], -0.522; in assay [11] it was -1.15; in assay [12], 0.259; in [13], -0.267. Also, the composite z-score is -1.48 in assay [14]; 0.259 in assay [15]; 0.206 in [16]; -0.477 in [18]; -1.76 in [19]. Also, the composite Z-score in [2] is 0.0333 (inactive). Further, the z-score in [17] is 0.69; in assay [20], -0.204 (inactive).
As to `CC(C)C(CO)N1C(=O)[C@@H]2[C@H]3C(=O)OCC=C[C@H]3OC23C=CCN(Cc2ccccc2)C(=O)[C@@H]13` (stereo not given in full), the composite z-score in assay [1] was -1.27; in [3] it was 0.271; in [4], -0.154; in assay [5], 0.833; in assay [6] it was -0.635; in assay [7], -0.733. The composite z-score was -0.69 in [8]; -1.02 in assay [9]; -2.22 in assay [10]; -1.88 in assay [11]; -1.62 in [12]; -0.778 in assay [13]. The composite z-score was -1.48 in assay [14]; -0.317 in assay [15]; -0.392 in assay [16]; -0.375 in [18]; -1.06 in [19]. The composite Z-score in assay [2] is -0.0662 (inactive). Also, the z-score is 0.792 in assay [17] and -0.511 (inactive) in [20].
